Laboratory results from PubChem BioAssay AID624354 (Sanford-Burnham Center for Chemical Genomics, 2012).
Where “and” joins values, the source holds several entries; their conditions need not be identical. Identical values can stand only once. Among all 360,000 compounds or so, about 3,800 (1.1%) were called active.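 How the source made its calls: active means compounds causing at least 50% loss of cell viability in the single-dose screen, relative to plate controls; inactive means the rest.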 Only a selection was taken, and actives are over-represented in it overall. More than one record can exist for a structure, and the calls need not agree.

Assay: viability loss with TRAIL in NB7+C8 cells, primary screen, TRAIL sensitizer project, cell-based, ATPlite luminescence (AID 624354)
Details: at 10 µM, stronger effect = higher value

SMILES | inhibition (viability loss, TRAIL sensitization)
Cc1occc1C(=O)N/N=C/c1ccc(-c2cccc([N+](=O)[O-])c2)o1 | -8.06% (inactive)
C=C1C(=O)[C@]23C[C@H]1CCC2[C@@]1(C)C(C[C@@H]3O)[C@](C)(C(=O)O)CC[C@@H]1O (some centres undefined) | 25.6% (inactive)
COc1cccc(-c2sc3ccc(OC)cc3c2-c2ccc(OCCN3CCCCC3)cc2)c1 | 12.9% (inactive)
CC1=NNC(=O)C1CCC(=O)N/N=C\c1cccc(Cl)c1 (centres undefined) | -5.29% (inactive)
Clc1ccc(Nc2ccc3ccccc3n2)cc1 | 22.5% (inactive)
CSCCC(NS(=O)(=O)c1ccccc1F)C(=O)N1CC=C(c2ccccc2)CC1 (centres undefined) | 15.4% (inactive)
Cn1c(NCc2cccnc2)nc2cc(-c3ccc(F)cc3)sc2c1=O | 12.2% (inactive)
COCc1cc(=O)oc2cc(NS(=O)(=O)c3ccc(C)cc3)ccc12 | 2.58% (inactive)
COc1ccc(-c2cc3nc(NCCOc4ccccc4)ccn3n2)cc1 | 2.79% (inactive)
CCCOc1ccc(Cc2c(Cl)nc(SC)nc2NC)cc1 | 31.2% (inactive)
CCOc1ccccc1-n1c(SCC(=O)N2CCCC2)nnc1-c1ccoc1C | 2.53% (inactive)
FC(F)(F)c1ccc2nnc(-c3c(Cl)cccc3Cl)n2c1 | 24.4% (inactive)
COc1ccc2c(c1)CCCO[C@]21O[C@H](CCO)C[C@H](O)[C@H]1O | 2.33% (inactive)
COc1ccc(C=C(C#N)C#N)c(CSc2ccccn2)c1 | 1.8% (inactive)
CC[C@H]1CN2CCc3cc(OC)c(OC)cc3[C@@H]2C[C@@H]1C[C@H]1NCCc2cc(OC)c(OC)cc21 | 53.7% (active)
COCCNC(=O)c1ccccc1-c1nc(-c2ccccc2Cl)no1 | 4.78% (inactive)
C[C@@H]1CN([C@H](C)CO)C(=O)CCCn2cc(nn2)CO[C@H]1CN(C)S(=O)(=O)c1ccc(Oc2ccccc2)nc1 | 2.33% (inactive)
COC(=O)c1sc(SC)c(S(=O)(=O)C(C)C)c1N/N=C(\C#N)S(=O)(=O)c1ccccn1 | -10.6% (inactive)
CN(C)CCNC(=O)c1cccc(-c2cnc3c(NC=O)cc(-c4cccc(C(F)(F)F)c4)cn23)c1 | 59.1% (active)
Oc1ccc(/C=N/Nc2nc(-c3ccccc3F)nc3ccccc23)c(O)c1 | 60.2% (active)
COc1ccc(S(=O)(=O)N2CN(CCc3ccc(OC)c(OC)c3)c3nc4ccccc4nc32)cc1 | 5.09% (inactive)
COc1ccc(C(=O)NC(C)Cn2nc(C)cc2C)cc1OC1CCN(C(C)=O)CC1 (centres undefined) | 8.29% (inactive)
CC(C)=CCC/C(C)=C/C(=O)O | -7.95% (inactive)
Cc1c(Nc2nc3ccccc3nc2NS(=O)(=O)c2cccs2)c(=O)n(-c2ccccc2)n1C | -7.01% (inactive)
O=[N+]([O-])c1ccc(N=NNc2ccc([N+](=O)[O-])cc2)cc1 | 13.8% (inactive)

SMILES | inhibition (viability loss, TRAIL sensitization)
Cc1cc([N+](=O)[O-])c(=O)[nH]c1C | 16.2% (inactive)
COc1cc(OC)cc(-c2cc3ccc(F)cc3cn2)c1 | 60% (active)
Cc1ccc(NC(=O)N2CCC(C(=O)NCc3ccc(F)cc3)CC2)cc1 | 1.96% (inactive)
O=C(N/N=C/c1ccccc1O)/C(=C/c1ccccc1)CCO | 51.4% (active)
COC(=O)CCSc1nccn1Cc1ccccc1 | -2.49% (inactive)
CC1C(=O)N(Cc2ccccc2)c2ccccc2N1C(=O)c1ccccc1 (centres undefined) | -0.863% (inactive)
COc1ccc(OC)c(NC(=O)CSc2nc(N)c(-c3ccccc3)c(=O)[nH]2)c1 | -16.4% (inactive)
COc1ccc(-n2nnnc2-c2nc3ccccc3s2)cc1 | 64.4% (active)
COc1ccc(/C=N/NC(=O)Cn2cc(C(F)(F)F)ccc2=O)cc1 | -0.17% (inactive)
CN(CCO)c1ccc(/C=N/Nc2nncc3ccccc23)cc1 | 95.3% (active)
CCc1nnc(NS(=O)(=O)c2ccc(NC(=O)c3cccc(OC(F)(F)C(F)F)c3)cc2)s1 | -18.2% (inactive)
CC(=O)N(Cc1cc(=O)[nH]c2ccccc12)c1ccc(C)cc1C | 1.98% (inactive)
COc1ccc(-c2ccnc(SCC(=O)N3CCOCC3)n2)cc1 | 28% (inactive)
O=C(O)c1ccc(N/N=C/c2cn(-c3ccccc3)nc2-c2cccs2)cc1 | 76.2% (active)
COc1cccc(NC(=O)CN(C)CC(=O)c2c(N)n(Cc3ccccc3)c(=O)n(C)c2=O)c1 | -2.67% (inactive)
COc1ccc(OC)c(/C=C/C(=O)c2ccc3c(c2)OCO3)c1 | 12.1% (inactive)
COc1ccc(N(C(=O)c2ccc(C)cc2)S(=O)(=O)c2cccs2)cc1 | -2.28% (inactive)
c1ccc2[nH]c(-c3nc4ccccc4[nH]3)nc2c1 | 69.4% (active)
C=CCN(C(=O)Nc1ccc2c(c1)nc(C)n2C)c1ccccc1 | 14.6% (inactive)
CCN(CC(=O)NC1CCS(=O)(=O)C1)c1nc(-c2cccnc2)nc2ccccc12 (centres undefined) | 11.4% (inactive)
C/C(=N\NC(=O)c1cc(-c2ccc(O)cc2)nc2ccccc12)c1cccnc1 | 3.5% (inactive)
Cc1ccc(-c2ccc(=O)n(CC(=O)NCCCN3CCCCC3)n2)cc1 | 16% (inactive)
CCCCC(=O)Nc1ccc2c(c1)C(=O)NC2=O | 8.86% (inactive)
Cn1c(=NC(=O)c2ccco2)sc2cccc(F)c21 | 47.7% (inactive)
Cc1noc(C)c1CSCC(=O)Nc1nc2ccc(Oc3ccccc3)cc2s1 | -12.9% (inactive)

SMILES | inhibition (viability loss, TRAIL sensitization)
COc1ccccc1NS(=O)(=O)N(C)C | -12.4% (inactive)
CCC(CC)c1nnc(NC(=O)C2CCN(C(=O)c3ccco3)CC2)s1 | -18.9% (inactive)
COc1cccc(C(=O)NNC(=O)/C=C/c2ccccc2)c1 | -32% (inactive)
COc1cc(NC(=O)Nc2ccc(C)cc2)cc([N+](=O)[O-])c1 | 3.5% (inactive)
COc1nnc(-c2ccc(C)c(S(=O)(=O)N(C)C)c2)c2ccccc12 | -6.56% (inactive)
COc1cc(NC(=O)c2cncc(-c3ccc(C#N)cc3)c2)cc(C(=O)Nc2cccc(C(F)(F)F)c2)c1 | 33.4% (inactive) and 56.8% (active)
Cc1cc(Br)cn2c(Cc3ccccc3C(F)(F)F)c(-c3ccc(Cl)cc3)nc12 | 22.1% (inactive)
CC(=O)Nc1cccc(C(=O)OCN2C(=O)c3ccccc3C2=O)c1 | -5.54% (inactive)
COCOc1cccc(CN2CCC(C)(Oc3ccc(SC)cc3)C2)c1 (centres undefined) | 10.9% (inactive)
COc1ccc(/C=N/N=C/c2c[nH]c(=O)c(C#N)c2Nc2ccccc2)cc1 | 19.4% (inactive)
N#Cc1ccc(C(=O)Nc2nc(-c3cccs3)c(C(=O)C(F)(F)F)s2)cc1 | 53.5% (active)
COc1ccc(OC)c(Cc2cnc3nc(N)nc(N)c3c2C)c1 | 84% (active)
Cc1ccc(NNC(=O)C2CCC2)cc1C | -7.51% (inactive)
COc1ccc(NC(=O)C2(C)Cc3c(-c4cccc(NC(C)=O)c4)ccnc3O2)cc1OC (centres undefined) | 4.61% (inactive)
CNC(=O)/C(=C\C=C\c1ccccc1)NC(=O)c1ccc([N+](=O)[O-])cc1 | -5.87% (inactive)
CC1CCN(C(=O)C2CCN(S(=O)(=O)N3CCC4(CC3)OCCO4)CC2)CC1 | -3.06% (inactive)
Cc1cc(C)nc(NC(=O)/C=C/c2ccc(Cl)cc2)n1 | 2.95% (inactive)
Cc1ccc(/C=C2\CCn3c2nc2cc(C(=O)O)ccc2c3=O)c(C)c1 | 5.96% (inactive)
Cc1cccc(NS(=O)(=O)c2ccc(C)c(C(=O)NCc3cccnc3)c2)c1 | -5.47% (inactive)
Cc1nc(-c2ccc(NC(=O)c3cccs3)cc2)cs1 | 81% (active)
CCCC(=O)Nc1ccc(C(=O)N/N=C/c2ccc[nH]2)cc1 | 93.8% (active)
CCc1ccc(CNC(=O)C2CCN(c3nnc(C)c4c(C)n(-c5ccc(C)cc5)nc34)CC2)cc1 | 84.7% (active)
COc1ccc(S(=O)(=O)N2CCCC(C(=O)NCCCn3ccnc3)C2)cc1OC (centres undefined) | -12.7% (inactive)
COc1ccc(C2=Nc3cc(C)ccc3OC2)cc1 | 58.6% (active)
COc1cc(C)c(CN2CCN(C(=O)CCC(=O)c3ccc(C)s3)CC2)cc1OC | 16.8% (inactive)

SMILES | inhibition (viability loss, TRAIL sensitization)
CC(=O)c1c(O)cc2n(c1=O)-c1ccc(Cl)cc1C2(C)C | 5.66% (inactive)
CCOc1ccc(NC(=O)N(CCC(C)C)C(C)c2ccco2)cc1 (centres undefined) | -2% (inactive)
COc1ccc(C(=O)NC(C)c2nccs2)cc1OC1CCN(C(C)C)CC1 (centres undefined) | -24.4% (inactive)
COc1cccc(-n2c(=O)c3c(C)c(C(=O)N(C)C)sc3n(CC(=O)NCCc3ccc(OC)c(OC)c3)c2=O)c1 | -6.94% (inactive)
Cc1ccc(C(=O)Nc2ccc(C)c(S(=O)(=O)N(C)C)c2)s1 | 61.7% (active)
Cc1cccc(C(=O)OC(C)C(=O)NC2CCCc3ccccc32)c1O (centres undefined) | 12.2% (inactive)
O=[N+]([O-])c1c(NCCO)cc(Sc2nc3ccccc3s2)c2nonc12 | 20.4% (inactive)
CCOC(=O)C1CCCN(C(=O)c2ccc(N(C)C)cc2)CC1 (centres undefined) | -15.3% (inactive)
CCOCCCN(C(=O)Cn1nnc(-c2ccc(OC)c(OC)c2)n1)C(CC)C(=O)NC1CCCC1 (centres undefined) | -5.95% (inactive)
O=C(Nc1ccc(OC(F)(F)F)cc1)c1ccc2c(c1)no[n+]2[O-] | 86.8% (active)
Cc1sc2ncnc(N3CCC(C(=O)Nc4ccc(F)cc4Cl)CC3)c2c1C | 13.1% (inactive)
COC(=O)c1ccc(COC(=O)c2cnc(Cl)c(Cl)c2)cc1 | 1.15% (inactive)
CN1CC(c2ccccc2)C2(COc3ccccc3C2=O)C12C(=O)Nc1ccccc12 (centres undefined) | 1.61% (inactive)
COC(=O)c1ccc(OC(=O)c2cnccn2)cc1 | 6.75% (inactive)
COc1ccc(-n2cnc3cc(NCc4ccco4)ccc32)cc1 | 16.5% (inactive)
O=C(Nc1nc2ccc([N+](=O)[O-])cc2s1)c1ccncc1 | 53.2% (active)
C[C@H]1COc2cc(N3CCSCC3)ccc2S(=O)(=O)N1 | -6.12% (inactive)
COc1ccc(COC[C@H](CC(C)C)N2CCN(C(=O)c3cccc(C(F)(F)F)c3)CCC2=O)cc1 | -6.73% (inactive)
COc1cccc(/C=C/C(=O)Nc2ccc3c(c2)OCCO3)c1 | 64.9% (active)
COc1ccc(C(=O)NCC[N+](C)(C)C)cc1 | -3.08% (inactive)
Cn1c(SCC(=O)Nc2ccc(Br)cc2F)nnc1-c1ccco1 | -0.204% (inactive)
CCc1c(C)c2ccc(OC3CCCCC3=O)cc2oc1=O (centres undefined) | -0.131% (inactive)
COc1ccc(OC)c(-n2nnnc2SCC(=O)Nc2cc(C)ccc2OC)c1 | -4.79% (inactive)
Cc1ccc(-c2cc(C(=O)NCc3cn(C)nc3C)c3cc(Br)ccc3n2)cc1 | 12.3% (inactive)
